Reference: PubChem BioAssay (Tox21)
Results filed as inconclusive are left out. Entries that show only a call come without a potency. Values without a mark were called inactive. Calls of active or inactive are those of the source. Unless noted, the call rests on the fitted dose curve.

Test: qHTS assay to identify small molecule antagonists of the progesterone receptor (PR) signaling pathway - cell viability counter screen (AID 1346798; active means well fitted cell-killing curve with a large enough effect in the repeat runs; further: nearly all actives have a fitted effect of over 50% in size)
Conditions: PR-UAS-bla HEK293T viability, CellTiter-Glo luminescence, 16 h; series mostly up to 42.5 µM
Procedure, shortened: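 In the same plates used for the beta-lactamase readout, cell viability of compound- and R5020-treated PR-UAS-bla HEK293T cells (16 hr, 37C) was assessed by CellTiter-Glo luminescence.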
Potency means the concentration at half of the fitted maximal effect.

Structure (SMILES) | activity change, negative = cytotoxicity | Potency
NC(Cc1ccc(F)cc1)C(=O)O (centres undefined) | -3.28% [at 8.39 µM] | –
O=C1C=CC(=O)O1 | – | inactive
CCCCNCCCC | – | inactive
NNS(=O)(=O)c1ccc(Oc2ccc(S(=O)(=O)NN)cc2)cc1 | – | inactive
CCC(=O)c1ccc2c(c1)N(CCCN(C)C)c1ccccc1S2 | – | inactive
CC1=C2[C@H](/C=C(\C)C(=O)O)CC[C@@H](C)[C@H]2CC1 | – | inactive
COC(=O)/C=C(/C)N | – | inactive
Cc1nc(-c2ccccn2)ncc1C(=O)Nn1cc(C)c2cc(F)ccc21 | – | 30.6 µM (active)

Test: qHTS assay to identify small molecule agonists of the progesterone receptor (PR) signaling pathway - cell viability counter screen (AID 1346799); further: nearly all actives have a fitted effect of over 45% in size
Conditions: PR-UAS-bla HEK293T viability, CellTiter-Glo luminescence, 16 h; series mostly up to 92.4 µM
Procedure, shortened: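 Multiplexed viability read: CellTiter-Glo luminescence, 30 min RT, following LiveBLAzer FRET measurement on PR-UAS-bla HEK293T cells exposed to compounds 16 hr.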

Structure (SMILES) | Potency
CC(=O)O[C@H]1CC[C@@]2(C)C(=CC[C@@H]3[C@@H]2CC[C@]2(C)C(C(C)=O)=CC[C@@H]32)C1 | inactive
CCCCC(CC)COC(=O)COc1cc(Cl)c(Cl)cc1Cl (centres undefined) | inactive
CCCCCCCCCCCCOCCOS(=O)(=O)O | 27.3 µM (active)
CN(C)CC[C@@H](c1ccc(Cl)cc1)c1ccccn1 | inactive
CC/C=C\CCOC(=O)C(C)C | inactive
OCCN1CCN(CCO)CC1 | inactive
O=C1N(c2ccccc2)c2ccccc2C1(Cc1ccncc1)Cc1ccncc1 | inactive
COc1ccccc1OCC(O)COC(N)=O (centres undefined) | inactive
CC(=O)N[C@@H](CC(C)C)C(=O)O | inactive
CCCC1CCC(=O)O1 (centres undefined) | inactive
CC(C)S | inactive
COC(=O)C(C)O (centres undefined) | inactive
CCOc1ccc(OCC)c(Cl)c1 | inactive
Cc1nc(N)nc(N)c1-c1ccc(Cl)c(Cl)c1 | inactive
c1ccc(CN(CC2=NCCN2)c2ccccc2)cc1 | inactive
Cc1cc2nc(N)sc2cc1C | inactive
